High-throughput results deposited in PubChem BioAssay by several laboratories.
FXN GAA850 act – increases GAA850 frataxin promoter reporter activity | HEK293 lucGAA850 FXN promoter luciferase reporter, 24 h; percent of 10 µM SAHA response | activation, % at 6 µM | 0.56% of 360,000 active | AID 540364;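 active = activation above the average of all compounds screened plus 3 SD, cutoff fixed separately per campaign, cut at about 7.5% in these data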;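 also: 0% = DMSO wells and 100% = 10 µM SAHA wells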
HSF1 inhib – HSF1 inhibition | activity change, negative = inhibition, % at 7.5 µM (by protocol) | AID 2098 | 0.77% of 300,000 active | NIH3T3-HGL HSE-luciferase, MG132-induced, luminescence 8 h; stronger effect = lower value;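 active = more than half of replicate wells show activity change below -50%, luminescence cut by over half; inconclusive = some wells, but at most half, below -50%; inactive = no replicate well below -50%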;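 also: luciferase reports HSF-1 transcriptional activity via heat shock element; 0% = median of DMSO wells and -100% = zero luminescence signal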
NR0B1 inh – inhibits human nuclear receptor DAX1 | inhibition, % at 6.75 µM | AID 504766 | HEK293 Gal4-DAX1 luciferase reporter, luminescence | 0.99% of 340,000 active;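 active = inhibition above the mean over all tested compounds plus 3 SD, cut at about 4.2% in these data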;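 also: 0% = DAX1-transfected cells with DMSO and 100% = empty-vector control cells with DMSO; inhibition shows as a rise in luminescence from relieved DAX1 repression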
AHR activator – activators of human aryl hydrocarbon receptor; activation, % at 5 µM; AHR-responsive luciferase reporter cells, luminescence; AID 2796; 2.5% of 320,000 active; in the data active = activation above about 47%;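 also: 0% = vehicle wells and 100% = reference agonist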
Target sequence (P35869 whole entry, looked up): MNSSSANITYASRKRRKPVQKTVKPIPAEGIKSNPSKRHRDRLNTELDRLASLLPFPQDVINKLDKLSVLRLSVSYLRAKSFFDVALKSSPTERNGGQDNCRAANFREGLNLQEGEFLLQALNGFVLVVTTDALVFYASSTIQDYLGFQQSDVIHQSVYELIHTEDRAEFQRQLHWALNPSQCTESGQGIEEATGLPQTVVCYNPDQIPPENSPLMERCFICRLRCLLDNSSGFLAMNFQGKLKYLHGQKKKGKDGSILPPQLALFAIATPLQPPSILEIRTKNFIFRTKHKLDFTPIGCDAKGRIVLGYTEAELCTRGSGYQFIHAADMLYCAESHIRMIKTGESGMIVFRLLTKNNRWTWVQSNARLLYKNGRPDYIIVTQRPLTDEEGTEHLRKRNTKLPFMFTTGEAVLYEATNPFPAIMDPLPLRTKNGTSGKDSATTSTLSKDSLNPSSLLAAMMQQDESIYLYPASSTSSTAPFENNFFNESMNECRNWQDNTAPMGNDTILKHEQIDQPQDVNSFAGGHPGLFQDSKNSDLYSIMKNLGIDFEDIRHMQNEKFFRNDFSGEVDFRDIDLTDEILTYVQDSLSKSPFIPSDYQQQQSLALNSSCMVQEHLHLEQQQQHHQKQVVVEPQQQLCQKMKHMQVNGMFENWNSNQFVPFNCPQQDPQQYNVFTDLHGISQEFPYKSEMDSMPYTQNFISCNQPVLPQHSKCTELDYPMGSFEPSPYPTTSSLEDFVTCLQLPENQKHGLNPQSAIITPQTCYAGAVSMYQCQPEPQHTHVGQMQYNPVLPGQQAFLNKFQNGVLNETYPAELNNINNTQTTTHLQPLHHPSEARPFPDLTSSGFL
HSP90 refold inh – HSP90 refolding inhibition in rabbit reticulocyte lysate | 0.91% of 290,000 active | luciferase refolding luminescence, 3 h | inhibition, % at 5.6 µM;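 active = inhibition above the screen-wide mean plus 3 SD, computed separately per campaign, cut at about 16% in these data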;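 also: 0% = DMSO wells and 100% = 60 µM geldanamycin wells; inhibitors lower the luminescence because luciferase stays unfolded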
HSF1 activator – increases HSF-1 driven luciferase reporter signal; NIH3T3-HGL HSF-1 luciferase reporter, MG132, 8 h; 100% = twice DMSO control signal; activation, % at 9 µM; 1.7% of 300,000 active; AID 504408;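 active = mean replicate activation of at least 50% with a set share of replicates each reaching 50%; inconclusive = only one of those two conditions met; inactive = mean below 50% and too few replicates reaching it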;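 also: 0% = median of the neutral control wells and 100% = twice that signal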
HSP90 confirm – confirmation of HSP90 inhibitors. 64% of 2,300 active. shares compounds with HSP90 refold inh. rabbit reticulocyte lysate, luciferase refolding luminescence, 3 h. AID 1846. inhibition, % at 5.9 µM; in the data active = inhibition above about 18%;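 also: 0% = vehicle wells and 100% = reference inhibitor wells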
FLuc counter – blocks native firefly luciferase in HSP90 counter-screen; purified native firefly luciferase, luminescence; AID 1847; shares compounds with HSP90 refold inh; inhibition, % at 5.9 µM; 48% of 2,300 active;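 active = inhibition above the mean inhibition of all tested sample wells plus 3 SD, cut at about 10% in these data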;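 also: 0% = DMSO with luciferase and 100% = wells lacking luciferase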
* = called active by the depositor; u = inconclusive; x = not tested or not shown. Most compounds without a hit are left out; they make up all but 5.9% or so of the library.

SMILES | FXN GAA850 act | HSF1 inhib | NR0B1 inh | AHR activator | HSP90 refold inh | HSF1 activator | HSP90 confirm | FLuc counter
O=C(CCc1ccccc1)NCCS(=O)(=O)N1CCN(c2ccccc2)CC1 | -1 | 1 | 0 | -3 | x | 4 | x | x
Cc1nc2cc(NC(=O)Nc3ccccc3Cl)ccc2n1C | 2 | -7 | -2 | -7 | 32* | 16 | 59* | 38*
CN(C)C(CNC(=O)C1CCN(S(=O)(=O)c2cccc(C(F)(F)F)c2)CC1)c1ccccc1 (stereo unspecified) | 0 | -2 | 0 | 0 | 40* | 19 | -4 | -13
COc1cc(NC(=O)Nc2nnc([C@@H]3C[C@H](O)[C@@H](CO)O3)s2)cc(OC)c1OC | 1 | x | x | x | x | x | x | x
Cc1cc(O)c(S(=O)(=O)c2ccccc2)c(C)c1NS(=O)(=O)c1ccccc1 | 0 | 4 | -2 | 14 | 18* | 0 | 21* | -8
Cc1ccc(NC(=O)CSc2nnc3n2CCCCC3)cc1S(=O)(=O)N1CCOCC1 | 0 | x | 0 | x | x | x | x | x
CCOc1ccc(NC(=O)Nc2cccc(C(=O)O)c2)cc1 | 4 | -72* | -5 | -12 | 89* | -76 | 90* | 85*
N#Cc1ccccc1NCC(=O)N1CCN(S(=O)(=O)c2ccccc2)CC1 | 0 | x | 0 | 3 | x | x | x | x
CCOc1ccc(S(=O)(=O)NCCC(=O)NCC(c2ccccc2OC)N2CCCC2)cc1 (stereo unspecified) | 1 | -4 | 0 | x | -6 | 10 | x | x
COc1ccc(CNC(=O)COC(=O)c2ccco2)cc1 | 0 | -1 | 1 | 3 | 51* | -14 | -7 | -9
O=C(Nc1ccc(CN2CCOCC2)cc1)c1cc2ccccn2n1 | -1 | -36 | -2 | 1 | 45* | -45 | 61* | 41*
CC1(C(=O)NS(=O)(=O)c2cccc(Cl)c2)CCN1C(=O)CC1CCCC1 (stereo unspecified) | 0 | x | x | x | x | x | x | x
O=[N+]([O-])c1cccnc1N1CCCCC1 | 3 | 2 | 0 | 0 | -1 | 1 | x | x
CSc1nnc(NC(=O)c2nc(S(=O)(=O)Cc3ccccc3)ncc2Cl)s1 | -3 | -27 | 0 | -3 | 5 | -28 | x | x
COc1ccc2c(c1)sc1nc(-c3ccccc3)cn12 | -9 | -68* | -5 | 57* | 63* | -72 | 90* | 86*
COc1cccc(/C=N\NC(C)=O)c1OC/C=C/c1ccccc1 | 0 | 4 | -1 | x | -4 | 5 | x | x
O=C(/C=C/c1ccco1)NCC(=O)N/N=C/c1ccc([N+](=O)[O-])cc1 | 0 | 3 | 1 | 6 | -3 | 3 | x | x
CC(C)(C)c1ccc(C(=O)c2c[nH]c(C(=O)O)c2)cc1 | 4 | -5 | -1 | 3 | 53* | -20 | 63* | 3
O=C(/C=C/c1cc([N+](=O)[O-])ccc1OC(F)F)Nc1cccc2ccccc12 | 2 | -3 | 0 | 4 | -6 | 0 | x | x
O=C(CCCNC(=O)c1ccc(Cl)cc1)Nc1ncccc1O | 2 | -6 | 0 | 2 | -4 | -10 | x | x
COC(=O)N/N=C/c1cn(Cc2ccc(F)cc2)c2ccccc12 | -1 | 7 | -1 | 26 | 3 | 27 | x | x
CC(=O)c1sc(NC(=O)c2ccc(C(C)(C)C)cc2)nc1C | 6 | -15 | 1 | -6 | 30* | -13 | 9 | -5
CCN(CC(=O)Nc1cc(Cl)ccc1C)C(=O)c1ccc(N2CCCC2=O)cc1 | 0 | x | -1 | -1 | x | x | x | x
O=C1NC(=O)N2CCSC2(Cc2ccccc2)N1 (stereo unspecified) | 1 | x | -1 | x | x | x | x | x
COc1ccc(CNC(=O)COC(=O)CNC(=O)c2sc3ccccc3c2Cl)cc1OC | 0 | x | 1 | -1 | x | x | x | x
SMILES | FXN GAA850 act | HSF1 inhib | NR0B1 inh | AHR activator | HSP90 refold inh | HSF1 activator | HSP90 confirm | FLuc counter
Cc1nn(-c2ccccc2)c(Cl)c1/C=N/Nc1ccc(Cl)c(C(=O)O)c1 | 7 | -43 | -5 | -6 | 38* | -53 | 84* | 78*
C/C=C(\C)CN1CCC(Oc2cc(C(=O)NC3CC3)ccc2OC)CC1 | 0 | -5 | 0 | -1 | 0 | -5 | x | x
CC(C)(C)OC(=O)N1Cc2ccccc2C[C@H]1C(=O)NCC(=O)Nc1ccc2c(c1)OCCO2 | -11 | -64* | 1 | 5 | 32* | -63 | 52* | 69*
COc1ccc(/C=N/NC(=O)c2nn(-c3ccccc3)c(=O)c3c(N)scc23)cc1 | 2 | 6 | 0 | 0 | 20* | 12 | 8 | -11
Cc1occc1C(=O)N/N=C/c1ccc(N(C)C)cc1 | 2 | 37 | -2 | 11 | 20* | u | 60* | 50*
CC(C)CN1C(=O)NC(NC(=O)c2ccco2)(C(F)(F)F)C1=O (stereo unspecified) | 4 | 1 | 0 | 1 | 27* | -5 | 1 | -10
CC1(C(=O)NS(=O)(=O)c2ccccc2Cl)CCN1C(=O)Cc1ccc(Cl)cc1Cl (stereo unspecified) | 0 | x | x | x | x | x | x | x
Brc1ccc(-c2ncc3ccccn23)cc1 | 2 | x | 1 | 28 | 27* | x | 1 | -12
Cc1cc(NC(=O)c2ccccc2NS(=O)(=O)c2c(C)c(C)cc(C)c2C)no1 | 0 | -6 | 0 | 2 | 1 | 11 | x | x
c1ccc(C2CSc3ccccc3N2)cc1 (stereo unspecified) | 2 | 9 | 3 | 19 | 38* | 24 | -1 | -17
c1c2c(cc3sc(N4CCOCC4)nc13)OCCO2 | -8 | 0 | -4 | -3 | 62* | -2 | 85* | 78*
O=C(NCc1cccs1)C1CCCCC1 | 3 | -1 | 0 | -1 | 26* | -8 | -3 | -7
CCCCNS(=O)(=O)c1cc(-c2nn(C)c(=O)c3ccccc23)ccc1C | 2 | 2 | 0 | 8 | 4 | 2 | x | x
COc1ncnc2c1ncn2CCCNCc1ccco1 | 0 | x | 1 | x | x | x | x | x
C/C(=N\Nc1ccc(C(=O)O)cc1)c1ccc(-n2ccnc2)cc1 | 4 | 0 | -1 | 27 | 18* | 3 | 15 | -8
CCCn1nnc2ccccc2c1=O | 3 | -5 | 0 | -1 | 4 | 11 | x | x
COc1ccc(-n2ncc3c(NCC(C)C)ncnc32)cc1 | 0 | 12 | 0 | -6 | 10 | 9 | x | x
COc1ccc(C(=O)O/N=C(\N)c2ccc(Cl)cc2)cc1 | 4 | 5 | 2 | -3 | -4 | -5 | x | x
O=C(c1cc(F)c(F)cc1Cl)N1CCN(CCc2ccccc2)CC1 | 1 | -4 | -1 | 6 | 38* | -2 | -1 | -6
CCc1sc(C(=O)Nc2nc(C)cs2)cc1C | 1 | 19 | 0 | x | 21* | 46 | 34* | 20*
CCN1C(=O)C2C(c3ccc(O)c(OC)c3)NC(C)(C(=O)OC)C2C1=O (stereo unspecified) | -1 | -5 | -1 | 3 | 2 | -3 | x | x
